Source: PubChem BioAssay AID588590 (National Center for Advancing Translational Sciences (NCATS), 2011)
The campaign covered roughly 390,000 compounds. About 4,000 (1%) were called active. Inconclusive results (about 7%) are left out. The call rests on the fitted dose curve; in most records, active means well fitted inhibition curve with a large enough effect; inconclusive means small, poorly fitted or top-dose-only effect, or another doubt; inactive means no such curve, though single readings can be large or run the other way. What follows is part of a selection rich in actives, with near analogues and random picks from the rest.

Molecular target: DNA polymerase iota (Homo sapiens) (UniProt Q9UNA4)
Sequence (Q9UNA4 whole entry, looked up): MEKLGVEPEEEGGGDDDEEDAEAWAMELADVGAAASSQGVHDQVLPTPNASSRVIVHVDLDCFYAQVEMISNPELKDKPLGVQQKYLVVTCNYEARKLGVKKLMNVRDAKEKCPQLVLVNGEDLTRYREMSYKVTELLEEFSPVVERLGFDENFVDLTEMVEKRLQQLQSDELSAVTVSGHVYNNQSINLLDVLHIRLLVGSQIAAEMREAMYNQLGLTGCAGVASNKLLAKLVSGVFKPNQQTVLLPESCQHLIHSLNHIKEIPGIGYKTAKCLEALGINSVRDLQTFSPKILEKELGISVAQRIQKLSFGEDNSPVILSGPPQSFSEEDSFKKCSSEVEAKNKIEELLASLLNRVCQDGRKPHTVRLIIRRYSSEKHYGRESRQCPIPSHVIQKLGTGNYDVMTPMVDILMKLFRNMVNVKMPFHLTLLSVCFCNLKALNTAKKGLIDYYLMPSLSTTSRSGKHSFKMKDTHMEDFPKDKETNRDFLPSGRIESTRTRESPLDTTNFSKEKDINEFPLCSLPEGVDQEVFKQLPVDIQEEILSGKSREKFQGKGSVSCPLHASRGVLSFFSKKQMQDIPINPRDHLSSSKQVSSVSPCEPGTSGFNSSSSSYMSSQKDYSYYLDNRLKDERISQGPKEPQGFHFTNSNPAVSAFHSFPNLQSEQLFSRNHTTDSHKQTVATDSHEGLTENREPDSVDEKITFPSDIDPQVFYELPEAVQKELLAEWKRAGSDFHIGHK
Test: qHTS for Inhibitors of Polymerase Iota
Settings: Pol iota fluorescent replication assay, 10 min; series mostly up to 115 µM
Excerpt: DNA polymerases, such as Pol iota, are specifically involved in DNA repair. Pol iota specifically plays an important role in translesion synthesis, where the normal high-fidelity DNA polymerases cannot proceed and DNA synthesis stalls. […] Thus, while pol eta's (and most likely iota's) normal function is to protect humans against the deleterious consequences of DNA damage, under certain conditions they can have deleterious effects on human health. As a consequence, we propose to utilize a high throughput replication assay to identify small molecule inhibitors of pol iota.
In a collaboration between the National Institute of Child Health & Human Development (NICHD) and NIH Chemical Genomics Center, a high-throughput, fluorescent screen was developed to screen the NIH Molecular Libraries Small Molecule Repository (MLSMR). This screen is used to identify inhibitors of pol iota.
NIH Chemical Genomics Center [NCGC]
NIH Molecular Libraries Probe Centers Network [MLPCN]
Assay Submitter (PI): Roger Woodgate, NICHD)
Three microliters of reagents (buffer in column 3 and 4 as negative control and 10 nM Pol iota in columns 1, 2, and 5-48) will be dispensed into 1,536-well black solid-bottomed plate. Compounds (23 nL) will be transferred via Kalypsys pin tool equipped with 1536-pin array. The plates will then be incubated for 15 min at room temperature, and 1 µL substrate (50 nM final concentration) will be added to start the reaction and kinetically read twice at 0 min and 10 min on the Viewlux reader.
Potency means the concentration at half of the fitted maximal effect.

Potency, inactive:
CC1CCN(C(=O)c2ccc3c(=O)n4c(nc3c2)CCCCC4)CC1
CC(C)CC(NS(=O)(=O)c1ccc2c(c1)oc(=O)n2C)C(=O)NCc1ccccc1Cl (stereo not drawn)
COc1cc(C)ccc1OCCSc1nc2ccc(NC(=O)c3ccc(C)cc3)cc2s1
CCCCC(CCCC)c1ccc(C=Nc2ccc(/C=C/c3ccnc4ccccc34)cc2)cc1
CC(C)Oc1ccc(CNC(=O)C2CCN(c3nc4ccccc4n(C)c3=O)CC2)cc1
COc1ccc(-c2cc(C(F)(F)F)n3nc(-c4ccccc4)cc3n2)cc1OC
CCOc1ccc(N=C2SC(C(=O)O)CC(=O)N2C)cc1 (stereo not drawn)
Cc1ccccc1OCc1nc2c3cnn(-c4ccccc4F)c3ncn2n1
COC(=O)c1ccc(C(NC(=O)OCc2ccccc2)/C(C)=C/[C@@H](C)C(=O)NCc2ccc(OC)c(OC)c2)cc1 (stereo partly drawn)
COc1cc(OC)c(/C=C/c2ccnc3ccccc23)c(OC)c1
CCc1nnc2c3ccccc3nc(N3CCN(c4ccc(C)cc4C)CC3)n12
CCOC(=O)N1CCc2c(sc3c2c(=O)n(-c2ccc(CC)cc2)c(=O)n3C)C1
CCc1cccc(C)c1NS(=O)(=O)c1ccc(-c2cc(C)no2)s1
Cn1c(=O)c2c(-c3ccccc3Br)n(Cc3ccccc3)cc2n(C)c1=O
CCN(CC)S(=O)(=O)c1cccc(-c2n[nH]c(=S)n2/N=C/c2ccc(C(=O)OC)cc2)c1
CCc1ccc(NC(=O)CN2C(=O)CSC2=O)cc1
CC(C)CCNC(=O)c1ccc2c(Cl)c3c(nc2c1)CCC3
OC[C@@H]1O[C@H](n2cnc3c(SCc4ccccc4)ncnc32)[C@H](O)[C@H]1O
CCCCN(CC)CCCNC(=O)c1nn(C)c2c1CS(=O)(=O)c1ccccc1-2
CCC(=O)Nc1cccc(C(=O)OCc2cc(=O)n3nc(CC)sc3n2)c1
CN(Cc1ccccc1)c1ccc(-c2nc(-c3ccccc3)no2)cc1[N+](=O)[O-]
CCOc1ccc(NC(=O)CSc2nnc3c(n2)[nH]c2ccc(S(=O)(=O)N4CCOCC4)cc23)cc1
CN(Cc1ccccc1)c1ncnc2onc(-c3ccc(F)cc3)c12
Cc1ccc(Cl)cc1N1CCN(C(=O)C2CCC(CNS(=O)(=O)c3cccs3)CC2)CC1 (stereo not drawn)
Cc1ccc(-c2ccc(CCC(=O)O)n2-c2ccc(C(N)=O)cc2)cc1
COc1ccc(Cn2c(=O)[nH]c3cc(C(=O)N4CCN(C(=O)c5ccco5)CC4)ccc3c2=O)cc1
CCOc1ccc(OCC)c(Nc2nc3ccccc3n3nnnc23)c1
COc1ccc(OC)c(-n2nnc(-c3nc(-c4cc(OC)c(OC)c(OC)c4)no3)c2C)c1
CC(=O)c1cc(NC(=O)c2ccccc2)c(=O)oc1/C=C/N(C)C
Fc1ccc(CSc2nc(NCc3ccccc3)c3ccccc3n2)cc1
Cc1ccc(C)c(S(=O)(=O)c2nnn3c2nc(N2CCOCC2)c2sccc23)c1
Brc1nc2ncnc(NCc3ccco3)c2[nH]1
COc1cc(NS(=O)(=O)c2ccc3c(c2)OCC(C(=O)N2CCCC2)O3)cc(OC)c1 (stereo not drawn)
Cc1ccc(C=O)cc1Cl
O=C(NCc1ccccc1)c1cccc(NC(=O)N2CCSc3ncccc32)c1
COc1ccc(NC(=O)C2CCN(c3ccc(Sc4ccc(C)cc4)nn3)CC2)c(OC)c1
CCCCC(=O)Nc1nnc(S(=O)(=O)N(C)Cc2ccco2)s1
Cc1cccc(NC(=O)CSc2nc(-c3ccco3)cc(C(F)(F)F)n2)c1C
CSc1nc(-c2ccccc2Cl)nc2c1Cc1c(CO)cnc(C)c1O2
O=C(O)CSCC(=O)Nc1ccc(C(F)(F)F)cc1
COc1ccccc1NC(=O)C1=C(C)Nc2ncnn2C1c1sccc1C (stereo not drawn)
COC(=O)c1ccc(NC(=O)c2cccc3c2C(=O)N(C2CCCCC2)C3)cc1
COc1ccc(CCNC(=O)COC(=O)c2cnc(Cl)c(Cl)c2)cc1
CC1(C)N=C(SCc2ccccc2Cl)c2ccccc2N1
Cc1ccc2nc(COc3ccccc3NC(=O)Nc3ccc(F)c(Cl)c3)cc(=O)n2c1
Cc1ccc(CSc2nc3ccsc3c(=O)n2CCC(C)C)cc1
Cc1ccc(-n2ncc3c(=O)n(Cc4cccc(C(F)(F)F)c4)cnc32)cc1C
Cc1ccc2nc(/C(C#N)=C/c3ccc(-c4ccc(C(=O)OC(C)C)cc4)o3)[nH]c2c1
CCc1cc2c(-c3ccccc3)cc(=O)oc2c2c1OCN(Cc1ccc(C)cc1)C2
O=C1C[C@H]2C=CCc3cccc(c32)CN1Cc1ccccc1

Potency, active:
CC(C)(C)C(=O)OCc1nc(-c2ccc(O)c(O)c2)cs1 31.6 µM
CN(CCOc1ccccc1)C(=O)c1cc(-c2ccco2)nc2ccccc12 22.4 µM
Cc1ccc(NC(=O)c2cc(-c3ccc(C)o3)nc3ccccc23)nc1 20 µM
CCc1ccc(N2CC(C(=O)NC3=NCCS3)CC2=O)cc1 (stereo not drawn) 89.1 µM
COc1ccc(C(=O)Nc2cccc(/C=C(/CCC(=O)O)c3nc4ccccc4s3)c2)cc1 12.6 µM
O=C(Nc1cccc(F)c1)c1cc(-c2ccco2)nc2ccccc12 50.1 µM
S=c1[nH]nc(-c2cc(-c3ccccc3)n[nH]2)n1/N=C/c1c2ccccc2cc2ccccc12 20 µM
COc1ccc2[nH]c3c(C)c4cc[n+](C)cc4c(C)c3c2c1 12.6 µM
CCC(C)Cn1c(O)cc2nn(-c3nc4ccccc4s3)c(=O)c-2c1C (stereo not drawn) 12.6 µM
CN(c1ccccc1)S(=O)(=O)c1ccc(Cl)c(C(=O)OCC(=O)NCc2ccco2)c1 44.7 µM
CC(C)c1ccc(NC(=S)NNc2ccc(Cl)c(C(=O)O)c2)cc1 11.2 µM
Cc1ccc(/C=C/C(=O)Nc2ccc([N+](=O)[O-])c(NC(=O)/C=C/c3ccc(C)o3)c2)o1 25.1 µM
CSC1=N/C(=C\C=C\c2cccs2)C(=O)S1 15.8 µM
